# High-throughput results as filed in PubChem BioAssay.
# Mdm2-MdmX inh: human Mdm2/MdmX binding inhibition. actives 3% (n = 330,000). inhibition, % at 8 µM. SaOS-2 split-luciferase Mdm2/MdmX complementation, luminescence;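 active = inhibition of at least 50% at 8 µM in the primary screen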
# Target sequence (O15151 whole entry, looked up): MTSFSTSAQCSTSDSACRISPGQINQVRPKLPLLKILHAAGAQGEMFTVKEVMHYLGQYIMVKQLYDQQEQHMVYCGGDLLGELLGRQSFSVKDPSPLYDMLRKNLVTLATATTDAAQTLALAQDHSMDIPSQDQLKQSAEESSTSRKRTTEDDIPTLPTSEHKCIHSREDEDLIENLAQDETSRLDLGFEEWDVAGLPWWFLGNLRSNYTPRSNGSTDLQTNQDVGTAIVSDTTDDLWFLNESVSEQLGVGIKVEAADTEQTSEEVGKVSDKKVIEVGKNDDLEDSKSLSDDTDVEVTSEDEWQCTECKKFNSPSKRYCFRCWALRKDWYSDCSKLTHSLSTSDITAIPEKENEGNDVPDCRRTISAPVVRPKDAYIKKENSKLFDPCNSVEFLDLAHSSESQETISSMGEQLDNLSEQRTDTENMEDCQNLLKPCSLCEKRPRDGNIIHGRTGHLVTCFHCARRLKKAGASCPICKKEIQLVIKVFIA
# Target sequence (Q00987 whole entry, looked up): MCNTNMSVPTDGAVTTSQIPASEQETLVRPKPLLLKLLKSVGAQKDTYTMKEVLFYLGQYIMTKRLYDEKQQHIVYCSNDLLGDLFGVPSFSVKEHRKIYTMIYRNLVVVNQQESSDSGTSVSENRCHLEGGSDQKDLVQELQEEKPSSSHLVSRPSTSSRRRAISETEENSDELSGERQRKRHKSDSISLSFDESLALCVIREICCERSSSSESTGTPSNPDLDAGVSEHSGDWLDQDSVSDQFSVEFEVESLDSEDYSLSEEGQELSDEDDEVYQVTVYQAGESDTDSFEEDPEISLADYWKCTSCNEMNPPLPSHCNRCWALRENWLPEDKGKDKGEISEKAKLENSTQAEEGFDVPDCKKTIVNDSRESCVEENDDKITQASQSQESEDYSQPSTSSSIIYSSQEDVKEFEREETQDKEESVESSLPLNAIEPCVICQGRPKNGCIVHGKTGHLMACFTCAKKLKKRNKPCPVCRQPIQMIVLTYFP
# NR3A LBD binder: modulators (binders) of human NR3A ligand-binding domain. NR3A LBD differential scanning fluorimetry, Tm shift; 0% = protein alone, 100% = glycine-bound protein. Tm shift relative to glycine control, % at 25 µM. actives 2.5% (n = 340,000). AID 1259313;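 active = melting temperature shift of at least 10% of the positive control shift, at one fixed dose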
# Gli-Sufu block: blocks Gli-Sufu signaling in a luciferase reporter | Sufu-KO-LIGHT fibroblasts, Gli luciferase reporter luminescence | inhibition, % at 5 µM | actives 0.74% (n = 340,000) | AID 588413;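 active = inhibition above about 55%, limit read from the data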;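 note: 0% = DMSO-treated cells and 100% = wells with medium but no cells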
# MPTP block: permeability transition pore inhibition | inhibition, % at 10 µM | actives 1.4% (n = 360,000) | isolated mouse mitochondria, Ca2+ swelling absorbance, 30 min;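 active = inhibition of 50% or more, scaled per plate between neutral and stimulator controls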;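 note: 0% = DMSO wells given calcium and 100% = 1 mM EGTA wells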
# CSC inhib: blocks cancer stem cells. cancer stem cell-like cells viability, luminescence. actives 1.1% (n = 300,000). inhibition, % at 7.5 µM. AID 2717; in the data active = inhibition above about 75%; tested in HMLE shEcad cells
# Beta apoptosis: beta cell apoptosis inhibition; INS-1E cytokine-induced death, ATP luminescence, 48 h; percent of positive-control rescue, neutral wells zero; protection from apoptosis, % (no concentration beside the values); actives 0.8% (n = 300,000); AID 435005;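 active = Every replicate reaches about 75%, or at least half do and their mean reaches it too, limit read from the data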;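 note: 0% = cytokine-treated negative control wells and 100% = positive control rescue; higher means more ATP so stronger rescue from cytokine killing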
# Rh123 counter: Rhodamine 123 counter-screen of mitochondrial pore hits; shares compounds with MPTP block; isolated mitochondria, membrane potential, Rhodamine 123 fluorescence; inhibition, % at 10 µM; actives 78% (n = 5,000); AID 624504; in the data active = inhibition above about 22%;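 note: 0% = DMSO vehicle and 100% = positive control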
# MPTP abs DR: MPTP inhibition, dose response swelling confirmation; shares compounds with MPTP block; isolated mitochondria swelling, absorbance; IC50, µM; actives 58% (n = 780); AID 651561; in the data active = IC50 below about 20 µM
# MPTP counter DR: counter-screen for mitochondrial permeability transition pore inhibitors, dose response; shares compounds with MPTP block; isolated mitochondria counterscreen, fluorescence read-out; IC50, µM; actives 49% (n = 780); in the data active = IC50 below about 80 µM
# The depositor's hits bear a star; · = not tested or not shown. Shown are actives, neighbours in structure and some others; about 6.6% of the full set was active somewhere.
SMILES,Mdm2-MdmX inh,NR3A LBD binder,Gli-Sufu block,MPTP block,CSC inhib,Beta apoptosis,Rh123 counter,others
COc1cccc(/C=N/NC(=O)c2ccc(=O)[nH]n2)c1O,-1,0,2,0,7,-4,·,
COc1ccc(CNCC(O)(c2ccccc2)c2ccc(F)cc2)cc1 (stereo not drawn),6,-2,-36,0,-4,4,·,
O=C(O)c1ccc2ccc3ccccc3c2c1,20,2,3,3,11,-1,·,
FC(F)(F)c1cccc(NC(=S)NCC2COc3ccccc3O2)c1 (stereo not drawn),4,23*,8,81*,31,-7,81*,
O=C(Nc1nc(OCCN2CCCC2=O)cnc1/C=C\c1ccccc1)c1cc2ccccc2s1,·,·,·,0,·,·,·,
CCOC(=O)c1csc(NC(=O)Nc2cccc(Cl)c2)n1,37,0,-3,97*,6,2,84*,
Cc1ccccc1N=Nc1c(C)[nH]n(C(N)=S)c1=O,-38,-5,3,1,0,28,·,
COc1ccccc1/C=C/CN1CCC(n2nccc2NC(=O)CCc2ccccc2)CC1,43,-2,43,74*,2,78*,109*,
C[C@H](CO)N1C[C@H](C)[C@@H](CN(C)C(=O)Oc2ccccc2)OCc2cn(nn2)CCCC1=O,·,·,·,-1,·,·,·,
CCCCc1ccc(NC(=S)NCCc2ccc(F)cc2)cc1,28,10,-10,82*,56,-4,105*,
O=C(NCc1csc(-c2cccs2)n1)Nc1ccc(C(F)(F)F)cc1,23,1,8,66*,-9,-2,77*,
CCOC(=O)c1cc(NC(=O)Nc2ccc(Br)cc2)c(C)nc1C,8,6,7,74*,20,-1,70*,
CSc1ncnc2c1ccn2CC(=O)Nc1ccc(C)c(C)c1,9,-2,3,0,3,0,·,
Oc1cccc2oc(=S)[nH]c12,·,6,1,-1,·,·,·,
CNCCCOc1ccc(Cl)cc1C(C)(C)C,42,0,18,91*,26,·,-12,MPTP abs DR=5.1*;MPTP counter DR=>80
Cc1nc(N2CCCCC2C)c2c(C)c(C(=O)Nc3cccc(C(F)(F)F)c3)sc2n1 (stereo not drawn),43,4,7,70*,·,14,41*,
COc1ccc(N(CC(=O)Nc2cc(Cl)ccc2OC)C2=NC3CS(=O)(=O)CC3S2)cc1 (stereo not drawn),6,2,-3,1,-1,-43,·,
CCOC(=O)N1CCN(C(=O)/C=C/c2c(C)nn(-c3ccc(F)cc3)c2Cl)CC1,·,0,11,1,·,·,·,
Nc1nc(Cl)cc(NCCc2ccc(O)cc2)n1,27,5,27,4,17,2,·,
O=C(O)c1ccc(N/N=C/c2ccncc2)cc1,12,-2,-4,0,-9,-1,·,
S=C(Nc1ccc(Cl)cc1)Nc1ccc2cn[nH]c2c1,13,26*,6,93*,-8,1,89*,
Cc1csc2c(N3CCN(C(=S)Nc4ccc(F)cc4F)CC3)ncnc12,38,1,-10,92*,14,-2,91*,
CC(C)CN(C(=O)c1ccc(F)cc1F)c1c(N)n(CC(C)C)c(=O)[nH]c1=O,12,-2,-14,1,5,-4,·,
CCOc1ccc(C(C)NC(=S)NCc2ccc(Cl)cc2)cc1 (stereo not drawn),29,5,-14,60*,2,2,94*,
Cc1ccc(NC(=O)CSc2nn(-c3ccccc3)c(=S)s2)cc1S(=O)(=O)N(C)C,15,4,8,98*,18,0,76*,
SMILES,Mdm2-MdmX inh,NR3A LBD binder,Gli-Sufu block,MPTP block,CSC inhib,Beta apoptosis,Rh123 counter,others
Cc1cc(C)cc(NC(=O)Nc2cc(S(=O)(=O)N(C)C)ccc2C)c1,-7,1,-12,64*,-11,2,84*,
COc1ccc(C2CC(c3ccc(Cl)cc3)=NN2C(C)=O)cc1 (stereo not drawn),-18,-1,-22,0,-3,2,·,
Cc1nc2ccccn2c1-c1ccnn1S(=O)(=O)c1ccc(F)cc1,36,0,7,79*,30,17,48*,
Cc1cccc(C(=O)Nc2ccccc2SCC(=O)Nc2ccc(C)c(Cl)c2)c1,29,15*,-5,90*,·,·,83*,
Nc1ccn([C@@H]2O[C@H](C(=O)N(CCC3=CCCCC3)CC3CC3)[C@@H](O)[C@H]2O)c(=O)n1,·,·,·,-1,·,·,·,
CCOc1ccc(CN(C)Cc2cc(=O)oc3c(C)c(C)ccc23)cc1OC,·,0,37,52*,·,·,85*,
C[C@@H](CN1CCC[C@H]1CN1C(N)=NC[C@@H]1Cc1ccccc1)N1C[C@@H](Cc2ccccc2)N(CCc2ccc(Cl)c(Cl)c2)C1=N,13,-1,3,74*,2,-11,8,
CCN(CC(=O)Nc1c(F)cccc1F)C(=O)C1CC1,8,-1,-3,0,·,3,·,
O=C(CSCc1ccccc1)Nc1cccc(C(=O)Nc2ccccc2C(=O)O)c1,-22,5,4,2,·,-2,·,
C=CCNc1ncnc2c1[nH]c1ccc(Cl)cc12,-16,-3,-12,89*,35,-3,94*,
COc1ccc(CC(=O)Oc2ccc(C#N)cc2)cc1,7,-1,-1,-1,-16,2,·,
CC(C)NC(=S)Nc1ccc2cn[nH]c2c1,29,0,4,7,-13,-21,·,
COc1cc(/C=C(\C#N)c2nc3ccccc3[nH]2)cc(Br)c1OCc1ccccc1,20,17*,5,64*,7,32,73*,
O=C(Nc1ccc(Oc2cccnc2)cc1)C1CCN(Cc2ccc(F)cc2)CC1,21,2,16,1,10,-4,·,
CC(=O)c1cccc(NC(=O)CCCCCn2nnc3ccccc3c2=O)c1,12,0,17,-1,4,6,·,
Cc1cccc(Oc2cc(NC(=O)Cn3cnc([N+](=O)[O-])n3)cc([N+](=O)[O-])c2)c1,·,27*,8,77*,32,-2,66*,
Cc1nc(N2CCCCC2)c2c(C)c(C(=O)Nc3cccc(C(F)(F)F)c3)sc2n1,30,5,-8,84*,·,27,49*,
O=C(Nc1ccccc1)Nc1ccc2snnc2c1,-8,32*,-26,101*,-5,14,92*,
Cc1cc2nc(-c3ccc(SCc4ccc(C#N)cc4)nc3)[nH]c2cc1C,19,-1,-1,67*,16,9,66*,
CCOCCCNC(=O)CSCc1nc(-c2ccc(SC)cc2)oc1C,3,1,31,1,-6,-22,·,
c1ccc2c(Nc3nc(N4CCOCC4)c4ccccc4n3)cccc2c1,30,-4,28,2,3,15,·,
O=C(c1ccccc1)N1CCC(c2nc(-c3ccc(S(=O)(=O)NCC4CCCO4)cc3)no2)CC1 (stereo not drawn),20,-1,40,53*,6,41,62*,
